This excerpt belongs to a sample that is enriched for hits.
CapD inh: blocks the Bacillus anthracis CapD enzyme | purified CapD enzyme, fluorescence intensity read-out; stronger effect = lower value | z-score (concentration not given with the values) | hit rate 0.23% among 140,000 | AID 492967; in the data active means z-score mostly below about -2.9, no sharp cut-off; inactive means mostly above about -1.9
Each line names hits and unclear results; the compound was inactive in the other large screens.

COc1cc(/C=C2\C(=O)NC(=S)N(c3ccc(Cl)cc3)C2=O)ccc1OCC(=O)O	none
CCC1=C(c2ccc(C)cc2)S(=O)(=O)N=C1N1CCC(C(=O)N(C)Cc2ccco2)CC1	none
CCOC(=O)c1c(NC(=O)CN2C(=O)S/C(=C/c3ccc(F)cc3)C2=O)sc2c1CCCC2	none
CN1C(=O)C(C)(C)c2cc(S(=O)(=O)N(C)CC(=O)NCc3cccs3)ccc21	none
CCCCCCCCCOc1ccc(C(=O)OC2CCC3(C)C(=CCC4C3CCC3(C)C(C(C)CCCC(C)C)CCC43)C2)cc1 (stereo not drawn)	none
O=C1NCCC/C1=N/Nc1ccccc1	CapD inh -3.9
CCCN(Cc1cccs1)C(=O)Nc1ccc(OC)cc1	none
CN(C)c1ccc(/C=C2/SC(=S)N(CCCCC(C(=O)O)N3C(=O)/C(=C\c4ccc(N(C)C)cc4)SC3=S)C2=O)cc1 (stereo not drawn)	none
O=C(Oc1c(CN2CCOCC2)cc(Cl)c2cccnc12)c1ccc(Cl)cc1	none
O=C1NC(=S)N(c2ccc(Br)cc2)C(=O)/C1=C/c1cccn1-c1ccccc1	none
Cc1cccc(CN2C(=O)/C(=C\c3ccc(C(=O)NCc4cccnc4)cc3)Sc3ccccc32)c1	none
COc1ccc(CCn2c(-c3ccc(C4CCCCC4)cc3)csc2=Nc2ccc(F)cc2)cc1OC	none
Cc1ccc(C)n1-c1ccccc1C(=O)O	none
CC1(C)Cc2c(c(=S)nc(-c3ccccc3)n2CCO)CO1	CapD inh -5.1
O=C(C1CC1)N1CCc2cc(Br)cc(S(=O)(=O)N3CCN(C4CCCCC4)CC3)c21	none
CC1=C(C#N)C(NC(=O)c2ccncc2)(C(F)(F)F)C(=O)N1 (stereo not drawn)	none
Cc1cc(C)c(C=C2C(=O)CCCC2=O)[nH]1	CapD inh -7.6
CN(C)/C=C/C(=O)c1ccco1	CapD inh -4.4
CCOC(=O)C1=C(C)N=c2s/c(=C3\C(=O)N(CC)c4ccccc43)c(=O)n2C1c1ccc(OC)cc1 (stereo not drawn)	none
O=C1NCC(O)=C1/C=N/Nc1ccccc1	CapD inh -4.4
O=C(CSc1nc2ccccc2[nH]1)N/N=C/c1ccccc1O	none
O=C(Nc1cccc(C(=O)c2ccccc2)c1)c1ccc([N+](=O)[O-])cc1	none
COc1ccccc1N(CC(O)CN1CCCCC1)S(=O)(=O)c1ccccc1 (stereo not drawn)	none
O=C(Nc1ncnc2sc3c(c12)CCCC3)c1ccc(F)cc1	none
Cc1ccc2c(=O)cc(-c3ccc(F)cc3)oc2c1	none
COc1ccc(N(C(=O)C(C)C)S(=O)(=O)c2cccs2)cc1	CapD inh -7
O=C(OCc1ccccc1SC(F)(F)F)N1CCN(Cc2ccccc2OCc2ccccc2)CC1	none
CC(C(=O)O)n1cnc2c1c(=O)[nH]c(=O)n2C (stereo not drawn)	none
CC(C)Cc1nc(C(N)=O)c2[nH]c(=O)n(-c3cccc(Cl)c3)c2n1	none
CCCCC(=O)O/N=C1\C(=O)N(Cc2ccc(C)cc2)c2ccccc21	none
CC(Sc1nc2ccccc2s1)C(=O)O (stereo not drawn)	none
O/N=C/c1c[nH]c2ccccc12	none
NCCSc1sc(=S)sc1SCCN	none
Cc1ccc(C)n1-c1cccc(N)c1	none
CN(C)/N=C/c1ccc([N+](=O)[O-])o1	CapD inh -4.4
CC(=O)Nc1ccc(N2COc3ccc(Cl)cc3C2)cc1	none
OCCN1CCN(C(c2ccccc2)c2ccc3cccnc3c2O)CC1 (stereo not drawn)	CapD inh -5.2
CC(=O)Nc1ccc(N/C=C/C(=O)c2ccco2)cc1	CapD inh -5.8
CSc1nnc(NC(=O)c2cccs2)s1	none
COc1ccc(N(C(=O)c2ccccc2)S(=O)(=O)c2ccc(Cl)cc2)cc1	none
Cc1cc(-c2ccc(/C=C3\SC(=S)N(CC(=O)O)C3=O)o2)ccc1[N+](=O)[O-]	none
Cc1ccc(C)n1-c1cccc(C(=O)O)c1	CapD inh -8.6
Cc1ccc(C)n1-c1cc(Cl)ccc1C(=O)O	CapD inh -5.5
Cc1[nH]c2ccccc2c1C(Nc1ccccc1C(F)(F)F)c1ccccn1 (stereo not drawn)	none
CN1C(=O)CCC1(C(=O)O)c1ccccc1 (stereo not drawn)	none
Cc1nc(COc2ccccc2Cl)sc1C(=O)/C=C/N(C)C	none
CSC1=NC(=Nc2ccccc2)C2(CCCCC2)N1c1cccc(Cl)c1	none
O=C(OCc1nc(-c2ccc(Cl)cc2)cs1)N1CCN(c2cnccn2)CC1	none
S=c1[nH]nc(-c2cccnc2)n1/N=C/C=C/c1ccco1	none
O=C(/C=C/c1cc2c(cc1Br)OCO2)NCc1ccccc1Cl	none
COc1ccc(NC(C)=O)cc1C	none
COc1ccccc1C(=O)Nc1ccc2nc(SC)sc2c1	none
Cc1ccc(OCC(=O)O)c(C)c1	none
Cc1nnc(C)n1/N=C/C=C\c1ccco1	CapD inh -4.4
COc1cccc(NC(=O)Nc2ccc3nc4n(c(=O)c3c2)CCC4)c1	none
COc1cc(/C=N/NC(=S)N/N=C/c2ccc(O)c(OC)c2)ccc1O	none
COc1ccc(CCNC(=O)c2cc(C(F)(F)F)cc(C(F)(F)F)c2)cc1OC	none
Cc1ccc(-c2cccc(=O)o2)cc1	CapD inh -4
CON(C)C(=O)c1cn2c(n1)sc1ccccc12	none
O=C(O)CCCC(=O)Nc1ccccc1Oc1ccccc1	CapD inh -2
N#CCC(=O)Nc1ccccc1Oc1ccccc1	none
O=C1C=C(c2ccccc2)C(=O)N1c1cccc(Cl)c1	none
N#Cc1ccc2c(c1)nc1c3ccc(C(=O)O)c4c(C(=O)O)ccc(c(=O)n21)c43	none
C/C(=C\c1ccc(F)cc1)[N+](=O)[O-]	none
Cc1cc(/C=C2\C(=O)NC(=S)N(c3ccc(F)cc3)C2=O)c(C)n1-c1ccccc1	none
CCN(C(=O)c1cc2cc3ccc(C)cc3nc2s1)c1ccc(C)c(C)c1	none
CC(=O)OCC1C(COC(C)=O)C1(Cl)Cl (stereo not drawn)	none
COC(=O)/C(C#N)=C/c1ccc(C)o1	none
C=CCN1C(=O)/C(=C\c2ccc(-c3ccc(Cl)c([N+](=O)[O-])c3)o2)C(=O)NC1=S	none
CSC1=N/C(=C/c2cccs2)C(=O)N1	CapD inh -4
CCC(Sc1nc2ccccc2s1)C(=O)O (stereo not drawn)	none
Cc1ccc(N2CCN(S(=O)(=O)c3cc(F)c(Br)cc3F)CC2C)cc1 (stereo not drawn)	none
N#CC(C#N)=C(N)/C(C#N)=C/c1c[nH]c2ccccc12	CapD inh -3
CCCN1C(=O)c2ccccc2C(C(=O)O)C1c1ccc(OC)cc1 (stereo not drawn)	none
S=c1[nH]nc(-c2ccccc2)n1/N=C/C=C/c1ccco1	none
Cc1cc(=O)oc(C)c1C(=O)NCc1ccccc1	CapD inh -3.69
CCN(CC)c1ncc2c(=S)[nH]c(=S)[nH]c2n1	none
O=C(O)CSc1nc2nc[nH]c(=O)c2[nH]1	none
Cc1ccc(C)n1-c1ccc(C(=O)O)c(C(=O)O)c1	CapD inh -8.4
CN(C)c1ccc(/C=C(\C#N)C(N)=C(C#N)C#N)cc1	none
O=C1COc2ccccc2N1C(=O)c1ccc(Cl)cc1	CapD inh -4.1
CCCCN(CC)Cc1ccc(CNC(=S)Nc2cccc(F)c2)o1	none
CC1Cc2ccccc2N1C1=CC(=O)CCC1 (stereo not drawn)	CapD inh -5.7
Cc1cc(C=C2C(=O)CCCC2=O)c(C)n1-c1ccccc1	none
O=C(O)c1cccc(N2CCCC2)c1	none
COc1ccc(/C=C2\CCCC3=C2NC(=S)NC3c2ccc(OC)cc2)cc1 (stereo not drawn)	none
NC(=O)c1ccccc1NC(=O)Nc1ccccc1	none
Cc1ccc(NC(=O)/C=C/c2ccc(-c3ccccc3)o2)cc1	none
O=C(NCc1ccccc1)Nc1ccccc1	none
CCC1CCCCN1C(=O)CSCc1ccc(Cl)cc1 (stereo not drawn)	none
COc1ccc(-c2[nH]nc3c2C(c2ccc(OC)c(OC)c2OC)C(C#N)=C(N)O3)cc1OC (stereo not drawn)	none
CCC1CCCCN1C(=O)CSc1ccc(Cl)cc1 (stereo not drawn)	none
CSC(=CC(=O)c1ccco1)SC	none
O=C(Nc1cc(F)ccc1F)c1c(O)c2cccc3c2n(c1=O)CCC3	none
N=C1S/C(=C/c2ccc(-c3ccccc3[N+](=O)[O-])o2)C(=O)N1c1nonc1N	none

Screening results deposited in PubChem by ICCB-Longwood Screening Facility, Harvard Medical School.
